Assay outcomes: PubChem BioAssay, National Center for Advancing Translational Sciences (NCATS)
Cycloheximide cs = Cycloheximide Counterscreen for Small Molecule Inhibitors of Shiga Toxin. cell reporter, cycloheximide protein synthesis inhibition counterscreen. max response, %. 300,000 compounds, 12% hits. AID 2314, 2010; in the data active means max response mostly above about 13%, no sharp cut-off; inactive means mostly below about 14%; further: read at 38.3 µM for the half of the compounds with a filed dose; 0% is about no effect
AMA1 RON2 block = qHTS for Inhibitors of AMA1-RON; Towards Development of Antimalarial Drug Lead: Primary Screen; AlphaScreen AMA1-biotinylated RON2 peptide binding; AID 720542, 2013; 360,000 compounds, 0.2% hits; Potency, µM (series often up to 58.2 µM), inactives show top-dose activity change, negative = inhibition, most hits filed as inhibitors;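 further: potency means the concentration at half of the fitted maximal effect; 0% = vehicle wells and -100% = peptide control; nearly all actives have a fitted effect of over 45% in size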
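AMA1 (3D7) with his tag at 25 nM final met compounds first, then biotinylated RON2 peptide at 25 nM; detection used donor plus acceptor beads, 10 µg/mL apiece, read by AlphaScreen after 30 min at room temperature.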
Shiga inhibitor = A qHTS for Small Molecule Inhibitors of Shiga Toxin; Vero cells, Shiga toxin protein synthesis inhibition reporter; inhibition, % at 38.7 µM; 290,000 compounds, 9.2% hits; in the data active means inhibition mostly above about 28%, no sharp cut-off; inactive means mostly below about 43%; further: 0% is about no effect
HCV inhibitor = qHTS Assay for Inhibitors of Hepatitis C Virus (HCV); 340,000 compounds, 3.4% hits; Potency, µM (series often up to 41.8 µM), for inactives: top-dose activity change, negative = inhibition, hits mostly inhibitors; Huh7.5.1 HCVcc-Cre infection, luciferase reporter, 44 h; AID 651820, 2012; further: potency means the concentration at half of the fitted maximal effect; on the % scale 0 is the no-effect control and ±100 the full control effect
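Infectious HCV cell culture screen: compound-treated cells (1,000/well, pre-plated 4 h) are infected with HCVcc-Cre at roughly 0.5 moi and grown 44 h. Infection is quantified by luciferase signal after 15 min substrate incubation at room temperature.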
Pf growth 96h = Primary qHTS for delayed death inhibitors of the malarial parasite plastid, 96 hour incubation | P. falciparum luciferase reporter growth, 96 h | Potency, µM (series often up to 28.7 µM), inactives show at the top dose activity change, negative = inhibition, actives largely listed as inhibitors | 320,000 compounds, 6.9% hits | AID 504834, 2011; further: potency means the concentration at half of the fitted maximal effect; on the % scale 0 is the no-effect control and ±100 the full control effect
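Compounds incubated with erythrocytes infected by luciferase-expressing P. falciparum (2% hematocrit, 0.05% parasitemia final) for 96 hours, 37 C in 5% CO2. Growth inhibition scored as decreased luciferase luminescence.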
Pf growth 48h = Primary qHTS for delayed death inhibitors of the malarial parasite plastid, 48 hour incubation; P. falciparum luciferase growth in erythrocytes, 48 h; Potency, µM (series often up to 28.7 µM), for the others: at the top dose activity change, negative = inhibition, hits mostly inhibitors; 310,000 compounds, 5.9% hits; AID 504832, 2011; further: potency means the concentration at half of the fitted maximal effect; on the % scale 0 is the no-effect control and ±100 the full control effect
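Erythrocytes infected with P. falciparum carrying an integrated firefly luciferase reporter (2% hematocrit, 0.1% parasitemia final) were exposed to compounds in RPMI 1640 with 0.5% Albumax at 37 C, 5% CO2. Growth inhibition was scored as reduced luminescence.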
Active calls of the source: *; [ ] = dose if it differs, or a comment. This is a sample that favours compounds with a hit; in the whole collection about 21% have one here. Unless noted, the call rests on the fitted dose curve; in most records, active means well fitted curve in the direction sought with a large enough effect; inconclusive means small, poorly fitted or top-dose-only effect, or another doubt; inactive means no such curve, though single readings can be large; an effect the other way counts as inactive or inconclusive.

Screening N/C(=N\OC(=O)c1cccc([N+](=O)[O-])c1)c1cccnc1 returned Cycloheximide cs 25.9*, AMA1 RON2 block -21.4%, Shiga inhibitor 23.0, HCV inhibitor -11.1%, Pf growth 96h 86.9% and Pf growth 48h 84.5%.
Screening CN(Cc1cccs1)c1ncnc2sccc12 returned Cycloheximide cs 2.7, AMA1 RON2 block 7.7%, Shiga inhibitor -5.7, HCV inhibitor 11.2µM*, Pf growth 96h 3.3% and Pf growth 48h -13.7%.
`O=C(c1ccc([N+](=O)[O-])cc1Cl)N1CCN(c2ccccn2)CC1` gave Cycloheximide cs -2.6, AMA1 RON2 block 0.0%, Shiga inhibitor -5.4, HCV inhibitor -8.5%, Pf growth 96h -4.6% and Pf growth 48h -1.6%.
For COCCNC(=O)C(NC(=O)C1CCCCC1)C(C)C (configuration not stated) the results were Cycloheximide cs -5.6, AMA1 RON2 block 1.7%, Shiga inhibitor 14.0, HCV inhibitor 0.4%, Pf growth 96h 0.738µM* and Pf growth 48h 12.6%.
For O=C(/C=C/c1cn(-c2ccccc2)nc1-c1cccs1)NCCN1CCOCC1 the results were Cycloheximide cs 0.8, AMA1 RON2 block -12.3%, Shiga inhibitor 28.5, HCV inhibitor 14.1µM*, Pf growth 96h inconclusive and Pf growth 48h inconclusive.
Cc1ccc(C(C)(C)C)c(OCCCn2ccnc2)c1 was read as Cycloheximide cs -4.0, AMA1 RON2 block -22.2%, Shiga inhibitor -6.9, HCV inhibitor -8.9%, Pf growth 96h inconclusive and Pf growth 48h inconclusive.
For CCOc1ccc(-n2c(=O)cc(N3CCN(c4ccccc4)CC3)[nH]c2=O)cc1 the results were Cycloheximide cs 8.9, AMA1 RON2 block -8.4%, Shiga inhibitor -11.0, HCV inhibitor 0.4%, Pf growth 96h inconclusive and Pf growth 48h -13.2%.
For COC(=O)C(NC(=O)c1ccc(F)cc1)(Nc1ncc(S(=O)(=O)c2ccc([N+](=O)[O-])cc2)s1)C(F)(F)F (configuration not stated) the results were Cycloheximide cs 1.0, AMA1 RON2 block -3.5%, Shiga inhibitor -14.9, HCV inhibitor inconclusive, Pf growth 96h 13.1µM* and Pf growth 48h inconclusive.
CN1CCN(CC(O)Cn2c3ccccc3c3ccccc32)CC1 (configuration not stated) was read as Cycloheximide cs -8.7, AMA1 RON2 block -1.5%, Shiga inhibitor -1.0, HCV inhibitor inconclusive, Pf growth 96h -2.1% and Pf growth 48h inconclusive.
CC(C)N1CC(COc2ccc(Br)cc2)OC1=O (configuration not stated) was read as Cycloheximide cs 10.7, AMA1 RON2 block 2.4%, Shiga inhibitor 2.9, HCV inhibitor 0.1%, Pf growth 96h -15.5% and Pf growth 48h 30.4%.
Cc1ccc(NC(=O)N2CC2)cc1NC(=O)N1CC1 was read as AMA1 RON2 block -1.8% and HCV inhibitor 5.0%.
`Cc1nnnn1CC(=O)Nc1cccc([N+](=O)[O-])c1` gave Cycloheximide cs -2.9, AMA1 RON2 block 1.7%, Shiga inhibitor 11.5, HCV inhibitor -8.6%, Pf growth 96h inconclusive and Pf growth 48h -0.9%[5.75 µM].
CC(Sc1nnc(-c2cccs2)n1Cc1ccccc1)C(=O)NCc1ccc2c(c1)OCO2 (configuration not stated) was read as Cycloheximide cs -3.1, AMA1 RON2 block -11.7%, Shiga inhibitor -20.5, HCV inhibitor -4.1% and Pf growth 96h 8.28µM*.
For Cc1ccc(NC2=CC(=O)CC(C)(C)C2)c(N)c1 the results were Cycloheximide cs 60.4*, AMA1 RON2 block 5.0%, Shiga inhibitor 128.1*, HCV inhibitor -3.0% and Pf growth 48h 19.1%.
For CCN(CC(=O)N1CCCCCC1)S(=O)(=O)c1ccc(C)cc1 the results were Cycloheximide cs -4.1, AMA1 RON2 block -2.0%, Shiga inhibitor -2.4, HCV inhibitor 12.8%, Pf growth 96h 7.38µM* and Pf growth 48h -15.3%.
Screening CCC1CN(C(=O)N2CCC(C(=O)NCCc3ccccc3OC)CC2)c2ccccc2O1 (configuration not stated) returned Cycloheximide cs -10.6, AMA1 RON2 block 16.1%, Shiga inhibitor -4.2, HCV inhibitor inconclusive, Pf growth 96h inconclusive and Pf growth 48h inconclusive.
For Cc1ccc(-c2csc(NC(=O)c3cc([N+](=O)[O-])ccc3N3CCOCC3)n2)cc1 the results were Cycloheximide cs 7.6, AMA1 RON2 block -2.2%, Shiga inhibitor 16.9, HCV inhibitor -13.4%, Pf growth 96h -20.5% and Pf growth 48h 4.4%.
For Nc1nc(Cl)cc(N2CCC(c3cc(-c4ccc(Cl)cc4Cl)n[nH]3)CC2)n1 the results were Cycloheximide cs -3.1, AMA1 RON2 block -22.2%, Shiga inhibitor -2.6, HCV inhibitor 22.4µM*, Pf growth 96h inconclusive and Pf growth 48h inconclusive.
Screening O=C(CN(c1ccccc1)S(=O)(=O)c1ccc(F)cc1)NCc1cccs1 returned AMA1 RON2 block -1.2%, HCV inhibitor -11.2%, Pf growth 96h inconclusive and Pf growth 48h inconclusive.
Screening O=C1c2nc3cc(-c4ccco4)[nH]n3c(=O)c2CN1C1CCCCC1 returned Cycloheximide cs -4.4, AMA1 RON2 block 10.3%, Shiga inhibitor -6.9, HCV inhibitor 8.5%, Pf growth 96h 11.3% and Pf growth 48h inconclusive.
For Cc1cc(CN(Nc2ccccc2)c2ccccc2)cc(C)n1 the results were AMA1 RON2 block -17.9%.
Cc1ccc(-n2nc3ccc(N)cc3n2)cc1C was read as Cycloheximide cs 44.4*, AMA1 RON2 block 36.8%, HCV inhibitor -0.9%, Pf growth 96h 185.0% and Pf growth 48h 0.0%.
`COc1ccc(C(CNC(=O)c2oc3ccc(F)cc3c2C)N2CCCCC2)cc1` (configuration not stated) gave Cycloheximide cs -4.3, AMA1 RON2 block -19.9%, Shiga inhibitor -1.9, HCV inhibitor 11.2µM*, Pf growth 96h 17.8% and Pf growth 48h inconclusive.
For COC(=O)C1=C(COc2ccccc2)NC(=O)NC1c1ccc(Cl)cc1 (configuration not stated) the results were AMA1 RON2 block 0.9% and HCV inhibitor -9.2%.
For COc1cc(/C=N/NC(=O)c2cccnc2)ccc1OCC(=O)Nc1ccccc1Cl the results were Cycloheximide cs 21.9, AMA1 RON2 block -2.7%, Shiga inhibitor 6.7, HCV inhibitor inconclusive, Pf growth 96h inconclusive and Pf growth 48h inconclusive.
For C/C(=N\Nc1nc(C)c(C)s1)c1ccc([N+](=O)[O-])cc1 the results were Cycloheximide cs -4.7, AMA1 RON2 block 18.9%, Shiga inhibitor 18.8, HCV inhibitor inconclusive, Pf growth 96h inconclusive and Pf growth 48h inconclusive.
